Results as given in PubChem BioAssay AID1745847 (National Center for Advancing Translational Sciences (NCATS), 2022).
Among all 2,100 compounds or so, about 670 (32%) were called active. Not shown: some 50% with an inconclusive outcome. Some of the results follow. Values without a mark were called inactive. Calls come from the whole dose curve; as a rule, active = well fitted inhibition curve with a large enough effect; inconclusive = small, poorly fitted or top-dose-only effect; inactive = no such curve, though single readings can be large or run the other way.

Test: CMV-Luciferase Counterscreen for Inhibitors of ATXN expression; note: nearly all actives have a fitted effect of over 55% in size
Conditions: HEK-293 CMV-luciferase reporter, luminescence, 24 h; series mostly up to 57.5 µM
% is set by controls: 0 for no effect and ±100 for the full control effect; potency is the fitted concentration of half-maximal effect.

SMILES	Potency	activity change, negative = inhibition
COc1cccc(-c2cc3nc(-c4ccccc4)cc(N4CCN(C(=O)c5ccoc5)CC4)n3n2)c1	3.16 µM (active)	–
COc1ccc(CNc2ncnc3c2[nH]c2ccccc23)cc1	2.82 µM (active)	–
CCOc1ccc(/C=C/[N+](=O)[O-])c2ccccc12	15.8 µM (active)	–
CC1CCN(Cc2c(C(=O)N/N=C/c3cc(Br)ccc3O)nnn2-c2nonc2N)CC1	0.447 µM (active)	–
O=C(Nc1ccc(Cl)cc1)Nc1ccc(N2CCCC2)c(S(=O)(=O)Nc2ccccc2Cl)c1	3.98 µM (active)	–
Cc1c(N=C2N=C(NC(=O)Nc3ccc(Cl)cc3)c3ccccc32)c(=O)n(-c2ccccc2)n1C	inactive	–
O=C(NC(=S)NCc1nc2ccccc2[nH]1)c1ccc(F)cc1	–	290% [at 11.4 µM]
N#Cc1cc2c(=O)n3ccccc3nc2n(-c2ccccc2Cl)c1=O	inactive	–
CN(C)c1ccc(Cc2cc3c(O)ccc(O)c3cc(Cc3ccc(N(C)C)cc3)c2=O)cc1	–	-9.62% [at 11.4 µM]
O=C(Nc1ccc(NC(=O)c2ccc(Cl)cc2Cl)cc1)c1cccs1	inactive	–
CCc1ccc(-c2cc(C(F)(F)F)n3nc(C(=O)Nc4cnn(Cc5ccc(C)cc5)c4)cc3n2)s1	inactive	–
O=C(Nc1ccccc1Cl)N1CCCN(c2nc(-c3ccccc3)ns2)CC1	14.1 µM (active)	–
COc1cccc(C(=O)Nc2nc(-c3ccc(S(=O)(=O)N4CCOCC4)cc3)cs2)c1	2.82 µM (active)	–
O=[N+]([O-])c1cc(Cl)c(O)c2ncccc12	8.91 µM (active)	–
COc1cc(-c2cc3nc(NCc4cccc(Cl)c4)ccn3n2)cc(OC)c1OC	3.55 µM (active)	–
O=C(CCC(=O)Nc1ccc(Br)cc1)N/N=C/c1ccccc1O	1.26 µM (active)	–
CC(=O)N/N=C/c1cc(C(C)(C)C)cc(/C=N/NC(C)=O)c1O	3.16 µM (active)	–
Cc1ccc(/C=N/Nc2ccnc3cc(Cl)ccc23)c(C)c1	14.1 µM (active)	–
O=C(N/N=C(\c1ccccc1)c1ccccn1)c1ccccc1Cl	3.98 µM (active)	–
COc1ccc(/C(N)=N/OC(=O)N2CCOCC2)cc1	–	20.7% [at 11.4 µM]
COc1ccc(Nc2nc(N3CCCC3)c3ccccc3n2)cc1	10 µM (active)	–
Cc1cc(N/N=C/c2ccccc2[N+](=O)[O-])nc(-n2nc(C)cc2C)n1	7.08 µM (active)	–
Oc1c(C(c2ccccn2)N2CCCCC2)cc(Cl)c2cccnc12 (stereo not given)	inactive	–

SMILES	Potency	activity change, negative = inhibition
CCN(CC)S(=O)(=O)c1ccc(N/N=C/c2ccc(O)cc2O)nc1	1.26 µM (active)	–
Cc1nc2ccccc2n1-c1nc(-c2ccco2)cc(C(F)(F)F)n1	inactive	–
O=C(N/N=C/c1cc(Cl)ccc1O)c1cccnc1	0.631 µM (active)	–
O=C(N/N=C/c1ccc(O)cc1O)c1ccncc1	3.98 µM (active)	–
O=C(Cn1c(=O)n(CC(=O)NCc2ccccc2)c2ccccc21)NCc1ccccc1	inactive	–
N=c1c2c(n(Cc3ccc(Br)cc3)c3c1CCC3)CCCC2	0.501 µM (active)	–
Cc1cc(C)c(O)c(CN(C)Cc2cc(Cl)cc(Cl)c2O)c1	10 µM (active)	–
Cc1nn(-c2ccccn2)c2c1C(=O)CC(C)(C)C2N=[N+]=[N-] (stereo not given)	–	-24.8% [at 11.4 µM]
NS(=O)(=O)c1ccc(N2N=C(c3ccccc3)CC2c2cccc(Br)c2)cc1 (stereo not given)	17.8 µM (active)	–
Cc1cccc(N(CC(O)CON=C2c3ccccc3-c3ccccc32)S(C)(=O)=O)c1 (stereo not given)	25.1 µM (active)	–
c1cnc2c(c1)ccc1cccnc12	3.55 µM (active)	–
Cc1cc(N2CCN(c3nc(-c4ccccc4)cs3)CC2)c2ccccc2n1	3.55 µM (active)	–
Cc1nnc(SC(C)C(=O)Nc2ccc(Cl)cn2)n1Cc1ccccc1 (stereo not given)	inactive	–
CC(=O)Oc1ccc(C23c4ccccc4C2(OC(C)=O)c2cc(OC(C)=O)ccc23)cc1 (stereo not given)	25.1 µM (active)	–
COc1ccc(C(=O)C=CNNC(=O)c2ccc(Cl)cc2)cc1	11.2 µM (active)	–
CN(C)CCCN(C(=O)c1ccco1)c1nc2cc3c(cc2s1)OCO3	inactive	–
CN(C)CCC(c1ccc(Br)cc1)c1ccccn1 (stereo not given)	inactive	–
COc1cc(C)c(C(=O)CC(=O)c2c(C)cc(OC)cc2C)c(C)c1	–	-13.8% [at 11.4 µM]
c1ccc(-c2cccc(-c3ccccn3)n2)nc1	–	72.5% [at 11.4 µM]
Nc1nc(NCCc2ccccc2)nc(NCc2ccccc2)c1[N+](=O)[O-]	inactive	–
C=CCNc1oc(-c2ccc(Cl)cc2)nc1C#N	inactive	–
c1ccc2c(c1)c1c(c3ccccc32)CN2CCCC2C1 (stereo not given)	inactive	–
